For orientation: inhibition means the drop in the measured response relative to a control, in per cent.

“And” between values parts separate entries of the source, which are not always exact repeats. Equal entries are not always repeated. Values without a mark were called inactive. For some assays here: Results with a measured potency or affinity are listed apart. The source made the active and inactive calls. Unless noted, the rule behind the calls is not given here.

The nature of assay [1]: antimalarial activity against Dd2 strain (AID 2302;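 active = growth inhibition above 50% at the single 2 µM test dose, taken to imply half-maximal potency below 2 µM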;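 note: 0% = DMSO untreated growth and 100% = chloroquine plus artemisinin killed control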). The conditions noted are these: P. falciparum Dd2 in RBCs, LDH growth readout, 72 h; at 2 µM; active compounds read high.
Assay [2] is described as follows: human hepatoma cell viability loss – ATP luminescence, cytotoxicity control for P. falciparum antimalarial project, primary screen (AID 2303;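 active = inhibition above 50%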;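 note: 0% = DMSO wells and 100% = digitonin-killed cells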). The conditions noted are these: HepG2 viability, 24-48 h, at 10 µM, active compounds read high.
In assay [3] the target is L-lactate dehydrogenase (Plasmodium falciparum (isolate CDC / Honduras)) (UniProt Q27743). The experiment in a line: PfLDH activity inhibition – cell lysate, 3D7 strain, counter-screen for P. falciparum growth inhibition project (AID 2304).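 Note: 0% = vehicle and 100% = reference inhibitor.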 The conditions noted are these: P. falciparum 3D7 crude extract, LDH APAD/NBT absorbance; at 2 µM; active compounds read high. Background: A counterscreen serves to expose hits that act by an unwanted route or on another target.
L-lactate dehydrogenase (Plasmodium falciparum (isolate CDC / Honduras)), sequence (Q27743 whole entry, looked up): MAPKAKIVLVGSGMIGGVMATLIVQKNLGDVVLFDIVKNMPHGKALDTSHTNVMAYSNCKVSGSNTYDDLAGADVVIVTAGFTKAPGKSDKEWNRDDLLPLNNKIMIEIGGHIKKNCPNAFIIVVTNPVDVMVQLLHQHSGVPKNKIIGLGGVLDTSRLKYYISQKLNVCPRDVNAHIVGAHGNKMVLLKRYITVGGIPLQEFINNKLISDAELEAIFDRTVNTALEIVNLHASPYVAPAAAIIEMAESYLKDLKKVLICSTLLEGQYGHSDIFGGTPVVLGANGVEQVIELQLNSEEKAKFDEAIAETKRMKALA

A short description of assay [4]: inhibition of 3D7 malaria parasite growth – strain 3D7 (AID 2306).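 Note: 0% = DMSO wells and 100% = chloroquine plus artemisinin control wells.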 The conditions noted are these: P. falciparum 3D7 erythrocytic growth, LDH absorbance, 72 h; at 2 µM; active compounds read high.
Assay [5] deals with Calcium-dependent protein kinase 1 (Plasmodium falciparum (isolate 3D7)) (UniProt P62344). The experiment in a line: PfCDPK1 kinase inhibitors, biochemical, TCAMS library (AID 1159585; cut-off not given, nearly all actives have IC50 up to about 0.98 µM;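 note: inhibitors leave more ATP so luminescence rises with inhibition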). The conditions noted are these: recombinant PfCDPK1, Kinase-Glo ATP depletion luminescence. (In general: Kinase-Glo reads ATP consumption through a luciferase reaction.)
Calcium-dependent protein kinase 1 (Plasmodium falciparum (isolate 3D7)), sequence (P62344 whole entry, looked up): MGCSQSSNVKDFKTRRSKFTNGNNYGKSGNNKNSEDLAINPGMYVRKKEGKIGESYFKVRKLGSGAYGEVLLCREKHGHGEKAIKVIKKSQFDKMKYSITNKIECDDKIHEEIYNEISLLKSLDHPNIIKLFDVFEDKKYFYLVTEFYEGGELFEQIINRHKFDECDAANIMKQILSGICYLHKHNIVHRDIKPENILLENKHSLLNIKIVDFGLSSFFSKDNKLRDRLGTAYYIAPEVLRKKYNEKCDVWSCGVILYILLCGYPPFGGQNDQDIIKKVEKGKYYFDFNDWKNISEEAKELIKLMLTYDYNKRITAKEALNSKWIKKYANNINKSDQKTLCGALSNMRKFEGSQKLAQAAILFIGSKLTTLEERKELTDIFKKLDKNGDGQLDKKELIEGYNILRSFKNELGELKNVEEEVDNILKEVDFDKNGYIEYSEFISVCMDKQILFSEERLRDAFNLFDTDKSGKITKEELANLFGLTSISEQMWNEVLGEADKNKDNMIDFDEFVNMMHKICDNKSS
In assay [6] the target is Plasmodium falciparum protein kinase 6 (PK6, PF3D7_1337100) (UniProt Q8IDW1). The experiment in a line: PfPK6 kinase inhibitors, biochemical, TCAMS library (AID 1159586). The conditions noted are these: recombinant PfPK6, Kinase-Glo ATP depletion luminescence.
Plasmodium falciparum protein kinase 6 (PK6, PF3D7_1337100), sequence (Q8IDW1 1-305): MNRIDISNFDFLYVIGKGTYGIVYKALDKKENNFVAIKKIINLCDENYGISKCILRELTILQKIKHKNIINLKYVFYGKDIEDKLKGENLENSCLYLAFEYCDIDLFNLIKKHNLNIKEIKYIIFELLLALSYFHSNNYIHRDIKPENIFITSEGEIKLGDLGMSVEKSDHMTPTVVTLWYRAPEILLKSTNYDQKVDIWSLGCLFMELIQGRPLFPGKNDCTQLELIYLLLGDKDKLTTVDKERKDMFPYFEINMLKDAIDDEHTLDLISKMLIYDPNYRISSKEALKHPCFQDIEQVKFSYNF
For assay [7], the target named is Protein kinase 7 (PK7), Plasmodium falciparum 3D7 (PF3D7_0213400) (UniProt Q7YTF7). Briefly: inhibition of Plasmodium PK7 catalytic activity – biochemical, TCAMS antimalarial set, Kinase-Glo luminescence (AID 1159587). The conditions noted are these: recombinant PfPK7, Kinase-Glo ATP depletion luminescence.
Protein kinase 7 (PK7), Plasmodium falciparum 3D7 (PF3D7_0213400), sequence (Q7YTF7 1-343): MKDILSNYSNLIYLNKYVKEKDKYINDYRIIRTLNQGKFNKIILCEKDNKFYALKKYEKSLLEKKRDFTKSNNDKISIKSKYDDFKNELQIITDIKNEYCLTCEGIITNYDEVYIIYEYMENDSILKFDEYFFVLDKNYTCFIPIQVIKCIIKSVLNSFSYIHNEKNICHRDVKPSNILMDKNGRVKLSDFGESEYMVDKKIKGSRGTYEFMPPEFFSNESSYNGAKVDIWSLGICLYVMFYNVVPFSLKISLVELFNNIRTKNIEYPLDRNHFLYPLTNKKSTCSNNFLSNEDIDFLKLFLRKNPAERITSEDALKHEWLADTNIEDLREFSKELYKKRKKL
Assay [8] has as its target Calcium-dependent protein kinase 4 (Plasmodium falciparum (isolate 3D7)) (UniProt Q8IBS5). The experiment in a line: PfCDPK4 kinase inhibitors, biochemical, TCAMS library (AID 1159588; cut-off not given, nearly all actives have IC50 up to about 0.91 µM). The conditions noted are these: recombinant PfCDPK4, Kinase-Glo ATP depletion luminescence.

Calcium-dependent protein kinase 4 (Plasmodium falciparum (isolate 3D7)), sequence (Q8IBS5 whole entry, looked up): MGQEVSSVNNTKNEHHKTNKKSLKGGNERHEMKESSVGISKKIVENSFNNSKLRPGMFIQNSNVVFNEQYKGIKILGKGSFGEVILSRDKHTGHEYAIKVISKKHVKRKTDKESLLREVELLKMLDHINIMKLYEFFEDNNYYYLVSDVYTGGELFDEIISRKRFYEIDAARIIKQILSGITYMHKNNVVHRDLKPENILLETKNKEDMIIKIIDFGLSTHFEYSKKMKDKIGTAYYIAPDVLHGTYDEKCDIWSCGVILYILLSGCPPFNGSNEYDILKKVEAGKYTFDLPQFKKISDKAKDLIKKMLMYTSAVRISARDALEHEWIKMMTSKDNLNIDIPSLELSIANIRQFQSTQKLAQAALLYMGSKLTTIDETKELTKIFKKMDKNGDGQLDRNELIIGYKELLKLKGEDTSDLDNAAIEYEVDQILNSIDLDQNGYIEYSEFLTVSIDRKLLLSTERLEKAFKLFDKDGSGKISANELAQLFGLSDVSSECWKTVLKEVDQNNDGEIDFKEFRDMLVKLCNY

On to `O=C(/C=C/c1ccc(Cl)c(Cl)c1)N1CCC(CN2[C@@H]3CC[C@H]2CC(c2c[nH]c4ccccc24)C3)CC1` (some centres not stated), for which the growth inhibition in assay [1] was 66% (active); in assay [4] it was 100% (active). Moreover, the inhibition in assay [2] was 84% (active); in assay [3], -3%. In addition, the outcome in assay [5], in assay [6], in assay [7] and in assay [8] was inactive.

In the case of `C/C=C1\CN2CC[C@H]1C[C@H]2[C@H](O)c1ccnc2ccc(O)cc12`, the growth inhibition in assay [1] is -1%; in assay [4] it was 98% (active). Besides, the inhibition was -15% in assay [2] and -3% in assay [3]. For the same molecule, the outcome in assay [5], in assay [6], in assay [7] and in assay [8] was inactive.

In the case of `CCCCCc1cc(O)c2c(c1)OC(C)(C)CC2C1=CCN(Cc2cnc3ccccc3c2)CC1` (configuration not stated), the growth inhibition in assay [1] and in assay [4] was 98% (active) each time. In addition, the inhibition in assay [2] is 27%; in assay [3], 0%. Besides, the outcome in assay [5], in assay [6], in assay [7] and in assay [8] was inactive.

Regarding `CCCc1cc(O)c2c3c(c(=O)oc2c1)CN(C)CC3`, the values for the growth inhibition in assay [1] and in assay [4] were 50% (active) and 98% (active), respectively. Also, the inhibition in assay [2] was 12%; in assay [3], 0%. Besides, the result in assay [5], in assay [6], in assay [7] and in assay [8] was inactive.

As to `CC(C)C[C@H](Nc1ccc(C#N)c2ccccc12)C(=O)N[C@@H]1CCCc2ccccc21`, the values for the growth inhibition in assay [1] and in assay [4] were 100% (active) and 99% (active), respectively. Further, the inhibition in assay [2] is 38%; in assay [3] it was 10%. For the same molecule, the result in assay [5], in assay [6], in assay [7] and in assay [8] was inactive.

On to `CC(Cc1ccc([N+](=O)[O-])cc1)NCC(O)c1cccc(C(F)(F)F)c1` (configuration not stated), for which the growth inhibition is 92% (active) in assay [1] and 98% (active) in assay [4]. The inhibition in assay [2] and in assay [3] was -2% each time. Besides, the outcome in assay [5], in assay [6], in assay [7] and in assay [8] was inactive.

As to `COc1ccc(CN2CCN(CCOC(c3ccccc3)c3ccccc3)CC2)c(O)c1`, the results for the growth inhibition in assay [1] and in assay [4] were 84% (active) and 96% (active), respectively. In addition, the inhibition in assay [2] was 19%; in assay [3], 0%. Also, the outcome in assay [5], in assay [6], in assay [7] and in assay [8] was inactive.

In the case of `CCCCCC(C)C(C)c1cc(O)c2c3c(c(=O)oc2c1)CN(Cc1ccccc1)CC3` (configuration not stated), the growth inhibition in assay [1] was 47%; in assay [4] it was 99% (active). Further, the results for the inhibition in assay [2] and in assay [3] were 4% and -2%, respectively. For the same molecule, the outcome in assay [5], in assay [6], in assay [7] and in assay [8] was inactive.

In the case of `O=C(NC1CCN(CC2(c3ccc(Cl)cc3)CCC2)CC1)c1ccn[nH]1`, the growth inhibition is 43% in assay [1] and 96% (active) in assay [4]. For the same molecule, the inhibition was -7% in assay [2] and -3% in assay [3]. In addition, the result in assay [5], in assay [6], in assay [7] and in assay [8] was inactive.

Consider `S=C(Nc1ccc2c(c1)OCCO2)NC1CCC(CN2CCC(c3c[nH]c4ccccc34)CC2)CC1` (configuration not stated), for which the growth inhibition in assay [1] is 7% and 1%; in assay [4], 96% (active) and 92% (active). The inhibition was 31% and 32% in assay [2]; -8% and -1% in assay [3]. In addition, the result in assay [5], in assay [6], in assay [7] and in assay [8] was inactive.

On to `CCC1(C)CC(CCNCc2ccccc2O)(c2ccc(C)cc2)CCO1` (configuration not stated), for which the results for the growth inhibition in assay [1] and in assay [4] were 66% (active) and 97% (active), respectively. For the same molecule, the inhibition in assay [2] was 9%; in assay [3] it was -7%. The result in assay [5], in assay [6], in assay [7] and in assay [8] was inactive.

For the molecule `OC(CNC1CCCCCCC1)c1ccc(Cl)c(Cl)c1` (configuration not stated), the growth inhibition in assay [1] was 99% (active); in assay [4], 100% (active). Moreover, the inhibition in assay [2] is 17%; in assay [3] it was -5%. Further, the result in assay [5], in assay [6], in assay [7] and in assay [8] was inactive.

As to `CS(=O)(=O)Nc1ccc2[nH]cc(C3C[C@H]4CC[C@@H](C3)N4CC3CCC(NC(=O)/C=C/c4ccc(Cl)c(Cl)c4)CC3)c2c1` (some centres not stated), the results for the growth inhibition in assay [1] and in assay [4] were 50% (active) and 101% (active), respectively. In addition, the values for the inhibition in assay [2] and in assay [3] were 3% and 7%, respectively. In addition, the result in assay [5], in assay [6], in assay [7] and in assay [8] was inactive.

Take `COc1ccc2c(c1)[nH]c1c(C=Cc3ccccc3)nccc12`: the growth inhibition is 6% in assay [1] and 91% (active) in assay [4]. The figures for the inhibition in assay [2] and in assay [3] were 19% and 7%, respectively. Further, the result in assay [5], in assay [6], in assay [7] and in assay [8] was inactive.

As to `N#Cc1c(Cl)cccc1Oc1ccc(S(=O)(=O)N2CCC(CN3CCC(c4c[nH]c5ccccc45)CC3)CC2)cc1`, the growth inhibition in assay [1] is 67% (active); in assay [4] it was 100% (active). For the same molecule, the inhibition in assay [2] was 36%; in assay [3] it was 4%. Besides, the outcome in assay [5], in assay [6], in assay [7] and in assay [8] was inactive.

Regarding `COc1cccc(CN2CCC(CCOC(c3ccccc3)c3ccc(Cl)cc3)CC2)c1O` (configuration not stated), the growth inhibition in assay [1] was 100% (active); in assay [4] it was 99% (active). The inhibition in assay [2] was 22%; in assay [3], -2%. For the same molecule, the result in assay [5], in assay [6], in assay [7] and in assay [8] was inactive.

As to `CCCCC1(NC(=O)[C@H](CC(C)C)Nc2ccc(C#N)c3ccccc23)CCCCC1`, the growth inhibition was 47% in assay [1] and 96% (active) in assay [4]. The inhibition in assay [2] is 37%; in assay [3], 5%. For the same molecule, the result in assay [5], in assay [6], in assay [7] and in assay [8] was inactive.

As to `Cc1ccc2c(C3=CCN(CCCCC4(C)C(=O)Nc5ccccc54)CC3)c(C)[nH]c2c1` (configuration not stated), the figures for the growth inhibition in assay [1] and in assay [4] were 91% (active) and 95% (active), respectively. Moreover, the figures for the inhibition in assay [2] and in assay [3] were 9% and -3%, respectively. Besides, the outcome in assay [5], in assay [6], in assay [7] and in assay [8] was inactive.

`CC[C@H]1CN2CC[C@H]1C[C@H]2[C@H](O)c1cc(-c2ccccc2C)nc2ccc(OC)cc12`: the growth inhibition in assay [1] was 98% (active); in assay [4], 100% (active). For the same molecule, the inhibition in assay [2] is 16%; in assay [3], 2%. For the same molecule, the result in assay [5], in assay [6], in assay [7] and in assay [8] was inactive.

Source of the values: PubChem BioAssay.
